Data from PubChem BioAssay (Tox21).
Several values for one entry are separate records, joined by “and”; a condition that tells them apart may be missing. Equal values may be shown once. Results filed as inconclusive are left out. Where a call stands in place of a potency, no number is given. Where a structure was tested more than once in an assay, its records may differ in their call. Activity calls are given as the source filed them. Calls follow the shape of the dose curve; as a rule, active = well fitted curve in the direction sought with a large enough effect in the repeat runs; inconclusive = weak or mixed curves; inactive = no such curve, though single readings can be large; an effect the other way counts as inactive or inconclusive.

Legend:
[1] = target: Voltage-gated inwardly rectifying potassium channel KCNH2 (Homo sapiens) (UniProt Q12809); assay: Human Ether-a-go-go-Related Gene (hERG) channel small molecule antagonists: fluorescence cell-based qHTS assay (AID 1671200); also: nearly all actives have a fitted effect of over 50% in size
Method in brief: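 Cell line hERG-U2OS; dye FluxOR II, 1 h RT dark; Tl+ stimulus; ex 480/em 540 nm, read each second for 2 min.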

[2] = target: Cytochrome P450 2C19 (Homo sapiens) (UniProt P33261); assay: Cytochrome P450 Family 2 Subfamily C Member 19 (CYP2C19) small molecule antagonists: luciferase reporter qHTS assay (AID 1671197); also: nearly all actives have a fitted effect of over 65% in size
Method in brief: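 Quantitative high-throughput screen of the Tox21 library using CYP2C19 with proluciferin substrate. Reaction: NADPH regeneration, 37C, 1 h, after 10 min compound preincubation at room temperature. Readout: luminescence.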

[3] = target: Cytochrome P450 2C9 (Homo sapiens) (UniProt P11712); assay: Cytochrome P450 Family 2 Subfamily C Member 9 (CYP2C9) small molecule antagonists: luciferase reporter qHTS assay (AID 1671198); also: nearly all actives have a fitted effect of over 50% in size
Method in brief: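 CYP2C9 activity was measured with a P450-Glo proluciferin substrate. Enzyme–substrate mix was held with compound for 10 min at room temperature, then NADPH regeneration solution was added for 1 h at 37C. Luciferin product was read as luminescence.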

[4] = target: Cytochrome P450 1A2 (Homo sapiens) (UniProt P05177); assay: Cytochrome P450 Family 1 Subfamily A Member 2 (CYP1A2) small molecule antagonists: luciferase reporter qHTS assay (AID 1671199); also: nearly all actives have a fitted effect of over 50% in size
Method in brief: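 Signal from luciferin formed by CYP1A2 from a proluciferin substrate is read as luminescence, expressed in relative luminescence units. Compounds sit with enzyme 10 min, NADPH-driven reaction runs 1 h, all at room temperature.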

[5] = target: Cytochrome P450 3A4 (Homo sapiens) (UniProt P08684); assay: Cytochrome P450 Family 3 Subfamily A Member 4 (CYP3A4) small molecule antagonists: luciferase reporter qHTS assay (AID 1671201); also: nearly all actives have a fitted effect of over 50% in size
Method in brief: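 Room-temperature assay throughout: 10 min compound–enzyme/substrate preincubation, 1 h reaction after NADPH regeneration solution, 20 min detection. Luciferin formed from proluciferin substrate is quantified by luminescence.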

[6] = target: Cytochrome P450 2D6 (Homo sapiens) (UniProt P10635); assay: Cytochrome P450 Family 2 Subfamily D Member 6 (CYP2D6) small molecule antagonists: luciferase reporter qHTS assay (AID 1671196); also: nearly all actives have a fitted effect of over 50% in size
Method in brief: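 Inhibition of CYP2D6 was gauged by loss of luminescence, since light produced tracks the luciferin generated from a proluciferin substrate. A 10 min room-temperature preincubation preceded 1 h NADPH-supported turnover.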
Potency is read from the fitted curve at half-maximal effect.

Cytochrome P450 1A2 (Homo sapiens), sequence (P05177 whole entry, looked up): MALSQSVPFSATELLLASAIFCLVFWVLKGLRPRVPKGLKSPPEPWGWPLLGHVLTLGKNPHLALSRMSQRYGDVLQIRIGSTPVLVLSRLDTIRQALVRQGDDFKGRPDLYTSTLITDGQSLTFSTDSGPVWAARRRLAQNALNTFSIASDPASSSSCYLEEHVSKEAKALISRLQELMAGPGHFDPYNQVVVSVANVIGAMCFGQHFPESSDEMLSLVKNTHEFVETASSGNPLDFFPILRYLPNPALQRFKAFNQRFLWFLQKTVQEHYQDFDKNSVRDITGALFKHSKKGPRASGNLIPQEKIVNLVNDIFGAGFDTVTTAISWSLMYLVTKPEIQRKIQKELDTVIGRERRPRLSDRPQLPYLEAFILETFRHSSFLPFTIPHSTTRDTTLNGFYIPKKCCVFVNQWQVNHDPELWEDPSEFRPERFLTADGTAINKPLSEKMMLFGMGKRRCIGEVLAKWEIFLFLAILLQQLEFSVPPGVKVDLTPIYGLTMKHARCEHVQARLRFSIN
Cytochrome P450 2D6 (Homo sapiens), sequence (P10635 whole entry, looked up): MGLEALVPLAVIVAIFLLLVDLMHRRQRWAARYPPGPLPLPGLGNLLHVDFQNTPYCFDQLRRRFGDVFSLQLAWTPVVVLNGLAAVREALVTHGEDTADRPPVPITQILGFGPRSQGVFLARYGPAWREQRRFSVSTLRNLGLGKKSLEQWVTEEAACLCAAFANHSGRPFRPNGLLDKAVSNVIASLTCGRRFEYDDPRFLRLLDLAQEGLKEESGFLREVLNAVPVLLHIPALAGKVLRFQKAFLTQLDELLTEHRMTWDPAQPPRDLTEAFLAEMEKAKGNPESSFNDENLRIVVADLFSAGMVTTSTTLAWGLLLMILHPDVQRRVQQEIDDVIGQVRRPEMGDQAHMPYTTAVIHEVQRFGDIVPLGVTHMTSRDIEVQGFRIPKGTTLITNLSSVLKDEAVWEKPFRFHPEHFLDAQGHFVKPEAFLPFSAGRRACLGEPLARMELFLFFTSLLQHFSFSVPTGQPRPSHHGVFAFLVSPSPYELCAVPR
Cytochrome P450 3A4 (Homo sapiens), sequence (P08684 whole entry, looked up): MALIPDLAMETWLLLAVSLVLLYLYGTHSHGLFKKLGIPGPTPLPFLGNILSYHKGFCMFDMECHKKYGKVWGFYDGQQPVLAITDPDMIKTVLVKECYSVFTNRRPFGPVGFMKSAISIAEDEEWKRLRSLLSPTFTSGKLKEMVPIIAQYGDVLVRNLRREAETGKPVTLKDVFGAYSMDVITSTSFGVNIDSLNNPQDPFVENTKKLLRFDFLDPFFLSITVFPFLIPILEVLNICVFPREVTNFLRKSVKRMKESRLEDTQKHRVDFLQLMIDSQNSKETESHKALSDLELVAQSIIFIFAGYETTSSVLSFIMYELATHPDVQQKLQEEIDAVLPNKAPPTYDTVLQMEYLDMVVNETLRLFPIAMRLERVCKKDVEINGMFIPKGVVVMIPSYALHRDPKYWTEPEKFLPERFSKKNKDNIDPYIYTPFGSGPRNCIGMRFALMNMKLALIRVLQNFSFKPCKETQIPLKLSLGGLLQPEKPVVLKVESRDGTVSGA
Voltage-gated inwardly rectifying potassium channel KCNH2 (Homo sapiens), sequence (Q12809 whole entry, looked up): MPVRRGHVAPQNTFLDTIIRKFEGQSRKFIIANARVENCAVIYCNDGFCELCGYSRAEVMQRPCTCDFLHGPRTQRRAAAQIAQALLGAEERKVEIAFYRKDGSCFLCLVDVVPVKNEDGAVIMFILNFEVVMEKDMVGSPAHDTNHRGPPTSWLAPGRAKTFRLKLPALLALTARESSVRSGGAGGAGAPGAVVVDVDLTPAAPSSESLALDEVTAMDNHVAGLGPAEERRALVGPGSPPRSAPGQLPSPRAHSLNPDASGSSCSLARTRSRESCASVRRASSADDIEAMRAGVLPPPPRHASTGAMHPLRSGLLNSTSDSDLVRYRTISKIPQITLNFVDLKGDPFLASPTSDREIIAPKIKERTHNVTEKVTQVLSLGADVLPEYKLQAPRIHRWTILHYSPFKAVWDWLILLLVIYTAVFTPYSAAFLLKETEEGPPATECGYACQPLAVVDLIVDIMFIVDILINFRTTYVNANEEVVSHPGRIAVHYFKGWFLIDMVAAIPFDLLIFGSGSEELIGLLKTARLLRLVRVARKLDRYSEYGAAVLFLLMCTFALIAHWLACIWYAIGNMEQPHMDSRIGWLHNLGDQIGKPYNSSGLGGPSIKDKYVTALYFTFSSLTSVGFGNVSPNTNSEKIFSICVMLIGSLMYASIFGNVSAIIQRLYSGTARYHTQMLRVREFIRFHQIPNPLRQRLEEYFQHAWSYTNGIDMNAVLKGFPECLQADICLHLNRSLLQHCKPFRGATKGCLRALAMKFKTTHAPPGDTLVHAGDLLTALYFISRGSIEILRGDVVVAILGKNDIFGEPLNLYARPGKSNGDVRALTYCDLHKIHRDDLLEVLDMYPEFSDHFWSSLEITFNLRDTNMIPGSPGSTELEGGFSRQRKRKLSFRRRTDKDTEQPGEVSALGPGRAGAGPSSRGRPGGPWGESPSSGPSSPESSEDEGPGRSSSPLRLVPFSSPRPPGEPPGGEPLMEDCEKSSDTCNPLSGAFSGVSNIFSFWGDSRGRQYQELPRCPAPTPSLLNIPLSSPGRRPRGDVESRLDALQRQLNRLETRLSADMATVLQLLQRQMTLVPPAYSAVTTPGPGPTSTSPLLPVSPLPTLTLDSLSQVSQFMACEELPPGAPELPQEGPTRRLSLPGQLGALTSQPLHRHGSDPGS
Cytochrome P450 2C19 (Homo sapiens), sequence (P33261 whole entry, looked up): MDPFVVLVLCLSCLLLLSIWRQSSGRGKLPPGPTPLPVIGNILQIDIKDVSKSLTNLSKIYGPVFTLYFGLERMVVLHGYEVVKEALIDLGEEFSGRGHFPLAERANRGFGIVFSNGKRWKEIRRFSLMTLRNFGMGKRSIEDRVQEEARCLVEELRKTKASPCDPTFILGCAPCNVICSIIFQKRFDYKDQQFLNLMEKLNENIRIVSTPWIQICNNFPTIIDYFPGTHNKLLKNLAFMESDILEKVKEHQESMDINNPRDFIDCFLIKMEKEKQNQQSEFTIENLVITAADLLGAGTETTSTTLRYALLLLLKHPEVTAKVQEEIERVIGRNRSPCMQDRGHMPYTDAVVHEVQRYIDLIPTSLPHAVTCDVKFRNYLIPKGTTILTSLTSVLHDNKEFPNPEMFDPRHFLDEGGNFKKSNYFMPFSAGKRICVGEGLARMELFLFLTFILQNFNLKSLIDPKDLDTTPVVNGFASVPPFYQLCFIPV
Cytochrome P450 2C9 (Homo sapiens), sequence (P11712 whole entry, looked up): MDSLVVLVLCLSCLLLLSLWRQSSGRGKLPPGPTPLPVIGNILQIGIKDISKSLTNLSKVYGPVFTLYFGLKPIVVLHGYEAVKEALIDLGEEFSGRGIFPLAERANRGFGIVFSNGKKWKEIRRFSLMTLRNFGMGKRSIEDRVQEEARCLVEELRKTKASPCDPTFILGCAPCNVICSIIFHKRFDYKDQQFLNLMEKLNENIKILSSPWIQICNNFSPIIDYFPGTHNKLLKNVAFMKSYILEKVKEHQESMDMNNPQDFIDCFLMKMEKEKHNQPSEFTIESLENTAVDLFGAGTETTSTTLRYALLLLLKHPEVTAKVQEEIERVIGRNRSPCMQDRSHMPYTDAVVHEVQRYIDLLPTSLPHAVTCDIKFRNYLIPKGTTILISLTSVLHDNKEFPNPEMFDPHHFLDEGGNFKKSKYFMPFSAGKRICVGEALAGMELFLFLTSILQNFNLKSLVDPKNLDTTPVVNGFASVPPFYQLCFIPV

Row | Compound | Potency [1] | Potency [2] | Potency [3] | Potency [4] | Potency [5] | Potency [6]
1 | O=C1NC(=O)C(c2ccccc2)(c2ccccc2)N1 | inactive |  |  |  |  | 
2 | CCCCC1(COC(=O)CCC(=O)O)C(=O)N(c2ccccc2)N(c2ccccc2)C1=O | inactive |  |  |  |  | 
3 | COc1ccc(CN(CCN(C)C)c2ccccn2)cc1 |  | 9.94 µM (active) and 32.8 µM (active) and 21.9 µM (active) | inactive | inactive | inactive | 
4 | CN(C)CCOC(C)(c1ccccc1)c1ccccn1 (stereo not given) |  | 40 µM (active) and inactive | inactive | inactive | inactive | 17.9 µM (active) and 20 µM (active) and 13.8 µM (active)
5 | CCCC[P+](CCCC)(CCCC)CCCC | 21.8 µM (active) and 22.3 µM (active) and 12.3 µM (active) |  |  |  |  | 
6 | Cc1ncc([N+](=O)[O-])n1C |  | inactive | inactive | inactive | inactive | inactive
7 | Nc1ccc([N+](=O)[O-])cc1O |  | 6.33 µM (active) | 43.5 µM (active) | 42.3 µM (active) |  | 
8 | CCN(Cc1c(F)cccc1Cl)c1c([N+](=O)[O-])cc(C(F)(F)F)cc1[N+](=O)[O-] |  | 2.24 µM (active) | 7.96 µM (active) | inactive | 0.399 µM (active) | inactive
9 | C=C(C)C(=O)OCC(C)O (stereo not given) |  | inactive | inactive | inactive | inactive | inactive
10 | O=C(O)CC(O)C(=O)O (stereo not given) | inactive |  | inactive | inactive and 35.6 µM (active) | inactive | inactive
11 | CN(C)C(=O)Nc1ccc(Cl)c(Cl)c1 |  | 39.8 µM (active) and 71 µM (active) and inactive | inactive | 794 nM (active) and 1.42 µM (active) and 645 nM (active) | inactive | 31.6 µM (active) and inactive
12 | CN(N=O)C(=O)N[C@@H]1[C@@H](O)[C@H](O)[C@@H](CO)O[C@@H]1O |  | inactive | inactive | inactive | inactive | inactive
13 | NS(=O)(=O)c1cc2c(cc1Cl)NCNS2(=O)=O | inactive | 62.3 µM (active) and inactive | inactive |  | inactive | inactive
14 | CN1CCC[C@H]1c1cccnc1 | inactive | inactive |  | inactive |  | 35.3 µM (active) and inactive
15 | CCOC(N)=O |  | 60 µM (active) and inactive | inactive | inactive | inactive | inactive
16 | COc1cccc(O)c1O |  | 58.6 µM (active) | inactive |  | inactive | 
17 | CN(C)C(=S)SC(=S)N(C)C |  | 16.3 µM (active) and 20 µM (active) and 7.76 µM (active) | 36.5 µM (active) and 25.2 µM (active) and 34.7 µM (active) | 32.5 µM (active) and 39.9 µM (active) and 25.7 µM (active) | inactive | 
18 | Cn1c(=O)c2c(ncn2C)n(C)c1=O | inactive |  |  |  |  | 
19 | Nc1ccc(O)c([N+](=O)[O-])c1 |  | 22.2 µM (active) | 25 µM (active) | 48.5 µM (active) |  | 
20 | COc1ccc(OC(F)(F)F)cc1CN[C@H]1CCCN[C@H]1c1ccccc1 |  | 79.6 µM (active) |  |  | 1.78 µM (active) | 
21 | COc1ccc2cc(S(=O)(=O)N[C@H](CC(=O)N[C@H](Cc3ccc(CN4[C@H](C)CCC[C@@H]4C)cc3)C(=O)N(C)C(C)C)c3ccc4c(c3)OCO4)ccc2c1 |  |  | 59.9 µM (active) | inactive | 0.0949 µM (active) | 169 nM (active)
22 | O=C1O[C@H]([C@@H](O)CO)C(O)=C1O |  | inactive | inactive | inactive and 19.5 µM (active) | inactive | inactive
23 | CCOc1ccc(NC(C)=O)cc1 |  |  | inactive |  | inactive | inactive
24 | O=c1[nH]cnc2c1ncn2[C@H]1CC[C@@H](CO)O1 |  | inactive | inactive | inactive | inactive | inactive
25 | C1=CC2C3C=CC(C3)C2C1 (stereo not given) | inactive | inactive |  | 57 µM (active) | inactive | 6990 nM (active)
26 | CC(=O)CC(c1ccccc1)c1c(O)c2ccccc2oc1=O (stereo not given) | inactive |  |  |  |  | 
27 | CCCCCCCC(=O)OCC(COC(=O)CCCCCCC)OC(=O)CCCCCCC |  | inactive | inactive | inactive | inactive | inactive
28 | COc1ccc(C(Cl)=C(c2ccc(OC)cc2)c2ccc(OC)cc2)cc1 |  | 7.93 µM (active) and 12.6 µM (active) and 4.36 µM (active) | 8.9 µM (active) and 7.96 µM (active) and 7.76 µM (active) | inactive | inactive | inactive
